This is part of a sample that, as a whole, favours compounds with a hit. Of some 83,000 tested, about 20% had one in any assay.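 Method: cells in 96-well plates; compound added at one concentration; 48 h incubation; percent growth measured; values under 10 scored active.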 A number with no mark means an inactive call. Active and inactive are the calls of the source.
Test system: MDA-MB-468 breast
Experiment: NCI-60 one-dose screen, 48 h (100 = growth as untreated, 0 = no growth, -100 = all killed)
Conditions: 10 µM unless noted

Row | SMILES | growth
1 | C=C(C)[C@@H]1CC[C@]2(C(=O)NC3CCCCC3)CC[C@]3(C)[C@H](CC[C@@H]4[C@@]5(C)CCC(=O)C(C)(C)[C@@H]5CC[C@]43C)[C@@H]12 | 83.5%
2 | N#Cc1cccc(C2C3=C(COC3=O)N(CCO)c3cc4c(cc32)CCC4)c1 (stereo not given) | 3.97% (active)
3 | COCc1nc2ccccc2[nH]1 | 102%
4 | C=C1C(=O)O[C@H]2[C@H]1CC/C(COC(=O)C(=O)c1cn(C)c3ccc(OC)cc13)=C\CC[C@@]1(C)O[C@@H]21 | -63.6% (active)
5 | Cc1ccc2[nH]c(=O)c3c(c2c1)Oc1ncn2nc(-c4ccco4)nc2c1C3c1ccc(Cl)cc1 (stereo not given) | 96.4%
6 | CNC(=O)c1cccc(Cn2nc(C)c(NC(=O)c3ccc(COc4ccc(C(F)(F)F)cc4C)cc3)c2C)n1 | 3.58% (active)
7 | COc1ccc2c(c1)c(-c1nc(-c3c[nH]c4ncccc34)cs1)cn2CCCN1CCOCC1 | 42%
8 | CC[C@H](C)[C@@H]1NC(=O)[C@H]([C@@H](C)O)NC(=O)C(Cc2ccccc2)NC(=O)[C@@H]2CCCN2C(=O)C(C(C)C)NC(=O)C(Cc2ccccc2)NC(=O)CNC(=O)[C@@H]2CCCN2C1=O (stereo not given in full) | 53%
9 | C[C@]12CC[C@@H]3c4ccc(O)c([N+](=O)[O-])c4CC[C@H]3[C@@H]1CC[C@@H]2NS(=O)(=O)c1ccc(C(F)(F)F)cc1 | 25.2%
10 | CN(C)CCN(C)CC(C)(C)C(=O)/C=C/c1ccc(Cl)c(Cl)c1 | -83.6% [100 µM] (active)
11 | O=C(Nc1nn2c(-c3cc(C(F)(F)F)cc(C(F)(F)F)c3)nnc2s1)C1CCCC1 | -17.2% (active)
12 | CC/C(Cc1ccccc1)=C(\c1ccc(OCCN2CCCC2)cc1)c1ccc(OC(C)=O)cc1 | 62.8%
13 | CCCCCCN1C(=O)/C(=c2\sc3n(c2=O)C2C(NN=3)N(CC)C(=O)N2CC)c2ccccc21 (stereo not given) | -10.2% (active)
14 | [O-][n+]1c(Cl)cc(Cl)c2ccccc21 | 123%
15 | COC(/C=C/c1ccc([N+](=O)[O-])cc1)OC | 73.4%
16 | Cc1cn(-c2cccc(NC(=O)c3ccc(C)c(Nc4nccc(-c5cccnc5)n4)c3)c2)cn1 | -41.4% (active)
17 | CC(=O)O[C@]1(C)CC[C@H]2[C@H](CNCCc3ccc(Cl)cc3)C(=O)O[C@@H]2C2=C(C)C(=O)C[C@H]21 | 47.3%
18 | O=C1C(=O)c2cc([N+](=O)[O-])ccc2-c2ccccc21 | -96.2% (active)
19 | Nc1ccc(N=Nc2ccccc2)c2cc(S(=O)(=O)O)ccc12 | 109%
20 | Cc1ccc2nc(-c3ccc(N=Cc4ccccc4O)cc3)sc2c1 | 86.4%
21 | CCn1cc(-c2ccnc3[nH]c(-c4cccc(CN(C)C)c4)cc23)c(-c2ccc(NC(=O)N(C)C)cc2)n1 | 56.5%
22 | COc1cccc(-c2nc3sccn3c2-c2ccnc(NCCCNS(=O)(=O)c3ccc(C(F)(F)F)cc3)c2)c1 | 42.5%
23 | O=C(Nc1cccc(Cn2c(=O)[nH]c3ccc(Oc4ncccn4)cc3c2=O)c1)c1cccc(Cl)c1 | 18.6%

Row | SMILES | growth
24 | O=C(/C=C\c1ccc2ccccc2n1)c1cc(Cl)ccc1O | 107%
25 | Cc1[nH]c(=S)[nH]c(=O)c1C | 112%
26 | c1cc2ccc1CNCCN1CCNCc3ccc(cc3)Oc3ccc(cc3)CNCCN(CCNCc3ccc(cc3)O2)CCNCc2ccc(cc2)Oc2ccc(cc2)CNCC1 | -77.6% (active)
27 | COc1ccc(OC)c(NC(=O)c2cc3oc4ccccc4c3cc2O)c1 | 96.9%
28 | COc1ccc(-c2ccc(C)n2-c2ccc(-c3nc4cc(Cl)ccc4s3)cc2)cc1 | -30.7% (active)
29 | CC[C@H](CC[C@@H](C)[C@H]1CC[C@H]2[C@@H]3CC(=O)C4=CC(=O)/C(=C/c5ccc([N+](=O)[O-])cc5)C[C@]4(C)[C@H]3CC[C@]12C)C(C)C | 104%
30 | CCOC(=O)Cn1c(-c2nonc2NC(=O)c2ccccc2F)nc2ccccc21 | 76%
31 | Cc1nn(-c2ccccc2)c2nc3c(nc12)C1=NCCN1C(c1ccc(Cl)cc1)N3 (stereo not given) | 48.2%
32 | COc1ccc2c(c1)C(C)Cc1c(ncnc1-n1c(C)nc3ccccc31)N2C (stereo not given) | 26.2%
33 | N#Cc1nc(-c2ccccc2)oc1S(=O)(=O)N1CCN(c2ccccc2)CC1 | 98.3%
34 | CCN(CCCCCCN1CC(=O)N(CCCCCCN(CC)Cc2ccccc2OC)CC1=O)Cc1ccccc1OC | 84%
35 | Nc1nc(Nc2ccccc2SSc2ccccc2Nc2nc(N)nc(-c3ccccc3)n2)nc(-c2ccccc2)n1 | 102%
36 | Fc1ccc(Nc2ncnc3ccc(-c4cnc5[nH]ccc5c4)cc23)cc1Cl | -29.7% (active)
37 | CC(C)(C#N)N1CCN(c2ccccc2Cl)CC1 | 103%
38 | CCCC(=O)N1CCCCC1CC (stereo not given) | 102%
39 | CN(C)c1ccc(N)c2ccccc12 | 57.8%
40 | CC(=O)c1cc2c(N)c(C(=O)Nc3ccccc3)sc2nc1C | 24.3%
41 | CN1C2CCC1/C(=C\c1ccc(F)cc1)C(=O)/C2=C/c1ccc(F)cc1 | 28.8%
42 | Cc1ccc(S(=O)(=O)OC[C@]23CCC(C)(C)C[C@H]2C2=CC[C@@H]4[C@@]5(C)CCCNC(C)(C)[C@@H]5CC[C@@]4(C)[C@]2(C)CC3)cc1 | -35.1% (active)
43 | C=C1CCC2C3(C)COC(c4ccc(OC)cc4Br)OC3CCC2(C)C1/C=C/C1=CCOC1=O (stereo not given) | 54.3%
44 | NS(=O)(=O)c1ccccc1NC(=O)Nc1nc2ccccc2s1 | 104%
45 | COc1cc(N2C(=O)[C@H](Cl)C2c2ccc(SC)cc2)cc(OC)c1OC (stereo not given in full) | -9.26% (active)
